Sampled rows, rich in hits. Any-hit rate of the full collection: about 4.5%.
697 NFkB inh = lowers PMA/ionomycin-induced NF-kB signal in 697 B cells; hit rate 0.33% among 330,000; inhibition, % at 4 µM; 697 B-cell NF-kB luciferase reporter, 16 h; in the data active means inhibition above about 35%
Beta cell apopt = beta cell apoptosis inhibition. INS-1E cytokine-induced death, ATP luminescence, 48 h; percent of positive-control rescue, neutral wells zero. protection from apoptosis, % (test concentration not listed). hit rate 0.8% among 300,000. AID 435005;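 active means Every replicate reaches about 75%, or at least half do and their mean reaches it too, limit read from the data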;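 further: 0% = cytokine-treated negative control wells and 100% = positive control rescue; higher means more ATP so stronger rescue from cytokine killing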
Gli-Sufu block = blocks Gli-Sufu signaling in a luciferase reporter. Sufu-KO-LIGHT fibroblasts, Gli luciferase reporter luminescence. inhibition, % at 5 µM. hit rate 0.74% among 340,000. AID 588413;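 active means inhibition above about 55%, limit read from the data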;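 further: 0% = DMSO-treated cells and 100% = wells with medium but no cells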
Mdm2-MdmX inh = inhibitors of human Mdm2/MdmX interaction; O15151+Q00987; SaOS-2 split-luciferase Mdm2/MdmX complementation, luminescence; inhibition, % at 8 µM; hit rate 3% among 330,000;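 active means inhibition of at least 50% at 8 µM in the primary screen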
Target sequence (O15151 whole entry, looked up): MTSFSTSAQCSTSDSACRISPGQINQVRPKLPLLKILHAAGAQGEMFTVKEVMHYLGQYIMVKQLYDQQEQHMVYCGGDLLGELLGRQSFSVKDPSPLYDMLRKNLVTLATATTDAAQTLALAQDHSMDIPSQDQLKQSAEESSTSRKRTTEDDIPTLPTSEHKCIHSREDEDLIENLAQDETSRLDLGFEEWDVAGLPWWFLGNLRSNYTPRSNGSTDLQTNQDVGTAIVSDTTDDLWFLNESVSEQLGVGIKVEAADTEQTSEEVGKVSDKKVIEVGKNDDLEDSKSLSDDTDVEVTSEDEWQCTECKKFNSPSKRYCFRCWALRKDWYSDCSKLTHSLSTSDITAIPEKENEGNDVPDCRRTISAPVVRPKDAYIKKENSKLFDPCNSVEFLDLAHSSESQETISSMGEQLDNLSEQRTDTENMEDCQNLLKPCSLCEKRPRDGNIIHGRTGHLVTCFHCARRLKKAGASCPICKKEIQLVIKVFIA
Target sequence (Q00987 whole entry, looked up): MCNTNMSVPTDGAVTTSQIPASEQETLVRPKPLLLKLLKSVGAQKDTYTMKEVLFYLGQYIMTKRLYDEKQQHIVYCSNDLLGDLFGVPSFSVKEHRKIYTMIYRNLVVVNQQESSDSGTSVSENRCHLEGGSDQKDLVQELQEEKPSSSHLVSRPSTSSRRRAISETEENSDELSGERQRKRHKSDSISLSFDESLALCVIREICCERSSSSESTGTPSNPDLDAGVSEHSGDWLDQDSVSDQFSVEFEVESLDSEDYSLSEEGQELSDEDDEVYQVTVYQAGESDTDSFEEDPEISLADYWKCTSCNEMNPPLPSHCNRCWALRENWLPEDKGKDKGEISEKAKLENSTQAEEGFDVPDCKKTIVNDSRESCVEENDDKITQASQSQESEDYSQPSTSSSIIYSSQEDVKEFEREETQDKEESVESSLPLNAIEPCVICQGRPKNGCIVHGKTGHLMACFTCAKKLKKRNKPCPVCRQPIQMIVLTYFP
Jurkat NFkB inh = lowers PMA/ionomycin-induced NF-kB signal in Jurkat cells; PMA/ionomycin-induced NF-kB luciferase reporter, luminescence; inhibition, % at 4 µM; hit rate 0.53% among 330,000; in the data active means inhibition above about 50%
CSC inhib = cancer stem cell inhibition. hit rate 1.1% among 300,000. cancer stem cell-like cells viability, luminescence. AID 2717. inhibition, % at 7.5 µM; in the data active means inhibition above about 75%; tested in HMLE shEcad cells
Mdm2-MdmX conf = confirmation of human Mdm2/MdmX interaction inhibitors. shares compounds with Mdm2-MdmX inh. hit rate 55% among 10,000. AID 489028. Mdm2-MdmX binding, luminescent assay. inhibition, % at 8 µM; in the data active means inhibition above about 40%
FLuc counter = counter-screen for Mdm2/MdmX inhibitors: full-length luciferase; shares compounds with Mdm2-MdmX inh; hit rate 77% among 6,200; SaOS-2 full-length luciferase counterscreen, luminescence; inhibition, % at 8 µM;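 active means mean inhibition at 8 µM reaching about 37%, which flags the compound as non-specific, limit read from the data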;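 further: p53-null SaOS-2 cells with luciferase driven by a doxycycline-inducible promoter; compound on cells about two nights before reading with doxycycline added after day one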
Active calls of the source: *; ? = inconclusive; . = not tested or not shown.

SMILES	697 NFkB inh	Beta cell apopt	Gli-Sufu block	Mdm2-MdmX inh	Jurkat NFkB inh	CSC inhib	Mdm2-MdmX conf	others
Cc1ccc2c(c1)-c1nc3ccccc3cc1C2=NC1CCCCC1	.	2.0	-90.9	.	.	38.2	.
Nc1cc2c(cc1N)-c1ccccc1C2	.	.	-8.2	.	.	.	.
CCCn1c(C(C)Nc2nc(-c3ccc(Cl)c([N+](=O)[O-])c3)cs2)nc2cc(Cl)c(N3CCCCC3)cc21 (stereo not drawn)	8.4	4.6	-2.1	61.4*	14.3	1.6	21.1
O=C(COC(=O)CN1C(=O)c2ccccc2C1=O)Nc1cccc(F)c1	17.6	-3.6	4.8	5.9	6.9	.	.
C=CCn1c(SCc2c(C)noc2C)nc2cc(C(=O)O)ccc2c1=O	2.2	-2.4	0.3	22.0	8.4	51.1	.
Cn1c2ccccc2c(=O)c2c(=O)n(-c3ccc(F)cc3)c(C3CCCCC3)nc21	.	.	12.8	.	.	.	.
CCCCCCOc1ccc(/C(C)=N/NC2=NCCN2)cc1	-57.1	46.7	21.0	90.2*	48.8	99.7*	31.1
CC1=C(C(=O)Nc2cc(C(=O)N(C)Cc3ccccc3)ccc2C)SCCO1	-3.0	-4.5	0.3	-6.9	-1.7	-10.4	.
O=C(/C=C/c1ccc(Cl)cc1)NCc1cccs1	-48.0	-12.9	-40.1	-67.1	-32.7	-12.0	.
CCOC(=O)c1c(-c2ccccc2)oc2ccc(O)c(CN(C)C)c12	-15.0	-1.9	3.8	54.6*	-8.1	-4.2	22.9
Cc1ccc(C(=O)N/C(=C\c2ccc(-c3ccc(Br)cc3)o2)C(=O)NCCCN(C)C)cc1	1.9	100.4*	17.5	100.2*	8.3	?	99.2*	FLuc counter=54.7*
Cc1cc(Br)ccc1NC(=O)C1CCN(S(=O)(=O)c2cnc[nH]2)CC1	12.1	-4.6	4.6	10.3	6.0	-18.5	.
Cc1ccc(NC(=O)/C(=C/c2cccc([N+](=O)[O-])c2)NC(=O)C2CCCCC2)c(C)c1	28.0	42.4	13.6	87.9*	13.9	2.3	-15.4
CCC(C)NC(=O)Nc1ccc(Br)cc1 (stereo not drawn)	-42.1	3.0	-10.8	-6.1	-30.5	10.4	.
COc1ccc(NC(=O)CN(C)C(=O)Cc2ccc3c(c2)CCC3)cc1	10.5	0.3	-2.6	8.4	14.9	-7.8	.
CC[C@]1(C(=O)OC)[C@H]2C(=O)N(Cc3ccccc3)C(=O)[C@H]2[C@H]2CN=C(SCC(=O)c3ccccc3)N21	-10.1	.	-9.0	16.9	.	.	.
Cc1ccc(C)c(C(=O)Cn2ncc(Cl)c(Cl)c2=O)c1	-9.7	-11.9	29.7	96.6*	11.1	56.4	84.2*	FLuc counter=31.7
CCCCN(CCCC)C(=S)N/N=C/c1c(C)[nH]n(-c2ccccc2)c1=O	-4.8	86.7*	7.3	83.7*	-8.9	-1.1	78.3*	FLuc counter=44.8*
COc1ccc(C(=O)/C=C/c2ccc(OC)c(Cn3nnc4ccccc43)c2)cc1	-8.5	3.0	-2.2	62.5*	16.6	76.9*	43.0*	FLuc counter=67.8*
CCOC(=O)N1CCC(NC(=O)c2cnn3c(C(F)(F)F)cc(-c4cccc(OC)c4)nc23)CC1	-8.0	.	-8.4	61.5*	-0.9	.	13.2
C=CCn1c(CNS(=O)(=O)c2ccc(Br)cc2)n[nH]c1=S	-16.1	1.2	-1.1	-10.4	8.3	-19.7	.
CCc1ccc(NC(=O)CN(c2ccc3c(c2)OCO3)S(=O)(=O)c2c(C)noc2C)cc1	-6.8	.	-4.7	-2.3	-9.3	-17.2	.
O=C(Nc1ccc(NC(=O)c2sc3ccccc3c2Cl)cc1)c1ccco1	-30.8	-2.6	7.3	77.1*	12.1	4.3	30.1	FLuc counter=46.4*
O=C(Nc1ccc(Cl)cn1)c1ccccc1[N+](=O)[O-]	6.8	-2.9	-10.8	17.1	8.7	-17.9	.
COc1cc(/C=C2\COC/C(=C\c3ccc(O)c(OC)c3)C2=O)ccc1O	-60.6	-12.5	1.3	100.3*	3.6	86.7*	100.1*	FLuc counter=53.0*
SMILES	697 NFkB inh	Beta cell apopt	Gli-Sufu block	Mdm2-MdmX inh	Jurkat NFkB inh	CSC inhib	Mdm2-MdmX conf	others
COc1ccc(/C=C/C(=O)N(C)CC(=O)Nc2cccc(F)c2)cc1S(=O)(=O)N1CCCCC1	4.7	.	-2.4	51.7*	43.3	.	55.4*	FLuc counter=68.7*
CCOc1ccc(NC(=O)CN(C)C(=O)c2cccc(S(=O)(=O)N3CCN(C)CC3)c2)cc1OCC	.	.	-1.9	.	.	.	.
COc1ccccc1CC(NC(C)=O)C(=O)NC1CCN(C(=O)NCc2ccccc2)CC1 (stereo not drawn)	-19.7	.	-0.1	20.5	-5.3	.	.
COC(=O)c1sc(S(=O)(=O)N2CCCCC2C)c(C(=O)OC)c1C (stereo not drawn)	15.3	-6.8	1.1	-2.8	-8.0	-9.3	.
CCN(c1ccccc1)S(=O)(=O)c1ccc(Cl)c(NC(=O)Nc2ccc(Cl)cc2C#N)c1	-45.3	10.0	2.6	99.2*	28.0	9.1	98.7*	FLuc counter=55.6*
COc1cc(OC)cc(C(=O)NCC(=O)Nc2ccc(OC)c(Cl)c2)c1	8.0	-4.9	-0.3	24.0	3.1	2.3	.
NS(=O)(=O)c1ccc(NC(=O)c2cc(-c3cccs3)nc3ccccc23)cc1	11.9	9.9	-5.0	87.0*	-9.3	10.4	29.6
N#CC1=C(N)Oc2cc(N)ccc2C1c1ccc(F)cc1F (stereo not drawn)	-17.8	8.8	-18.2	59.2*	20.5	20.1	15.4
Cc1ccc(-c2nc3c(c(SCC(=O)N4CCOCC4)n2)COC(C)(C)C3)cc1	-9.4	-2.2	1.7	7.1	-7.5	-4.5	.
COC(=O)CS(=O)(=O)c1nnc([C@H](Cc2ccccc2)NC(=O)OC(C)(C)C)o1	-10.8	34.8	-11.7	83.5*	30.2	91.3*	56.2*	FLuc counter=15.1
COc1ccc(N2CCN(C(=O)COc3ccc4c(C)c(C)c(=O)oc4c3C)CC2)cc1	-12.1	1.0	13.9	53.3*	1.1	-2.7	20.0
Nc1ccc(NC(=O)c2ccccc2)c2c1C(=O)c1ccccc1C2=O	-12.0	8.8	-1.2	51.6*	41.1	10.9	52.5*	FLuc counter=71.7*
COc1ccc(NC(=O)C(=O)NCC2CCCN2S(=O)(=O)c2cc(C)ccc2C)cc1 (stereo not drawn)	-41.4	10.3	-2.4	59.9*	45.9	50.8	74.2*	FLuc counter=47.6*
COc1ccc(NC(=O)COc2ccc(/C=N/NC(=O)c3cccnc3)cc2OC)cc1	13.1	0.1	-1.1	9.9	-14.0	-9.1	.
COc1ccccc1NS(=O)(=O)c1ccc(C(=O)NCC(c2ccco2)N2CCCCC2)cc1 (stereo not drawn)	.	.	1.7	.	.	.	.
COc1ccc(-c2oc(NC(=O)CCl)c(C#N)c2-c2ccc(OC)cc2)cc1	26.3	1.2	-6.7	97.8*	9.2	3.4	64.8*	FLuc counter=55.4*
CCCCNc1c(-c2ccc(OC)c(SC(C)CC)c2)nc2ccc(C)cn12 (stereo not drawn)	5.3	119.7*	31.4	88.6*	8.8	100.4*	36.6
